According to PubChem BioAssay AID736 (The Scripps Research Institute Molecular Screening Center, 2007):
The whole screen tested about 97,000 compounds, of which about 210 (0.22%) were called active. The list comes from a sample in which actives are over-represented; it also holds similar structures and randomly drawn compounds. A number with no mark means an inactive call. No stated cut-off is given here; in the data, active means inhibition above about 45%; inactive means the rest.

target: Sphingosine 1-phosphate receptor 2 (Homo sapiens) (UniProt O95136); test: blockers of S1P2 receptor signalling – cell-based, primary screen (AID 736); settings: cell-based S1P2 antagonist assay, at 5 µM, active compounds read high;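 further: CRE beta-lactamase reporter cells expressing human S1P2 stimulated with S1P; 0% = agonist at EC80 alone and 100% = agonist plus reference antagonist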
Sequence (O95136 whole entry, looked up): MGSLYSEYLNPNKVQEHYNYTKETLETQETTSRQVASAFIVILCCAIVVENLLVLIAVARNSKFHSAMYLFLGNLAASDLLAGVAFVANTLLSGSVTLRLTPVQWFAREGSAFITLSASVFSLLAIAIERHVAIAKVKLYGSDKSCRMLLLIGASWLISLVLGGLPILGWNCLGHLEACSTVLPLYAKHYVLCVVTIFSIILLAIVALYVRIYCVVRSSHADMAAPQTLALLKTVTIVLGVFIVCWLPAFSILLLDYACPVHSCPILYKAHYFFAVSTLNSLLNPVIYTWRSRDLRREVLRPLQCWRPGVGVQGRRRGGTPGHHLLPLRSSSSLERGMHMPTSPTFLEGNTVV

In order of falling inhibition:
1. Cc1ccc(N(Cc2ccc(C(=O)Nc3ccccc3C(=O)NCc3ccco3)cc2)S(C)(=O)=O)cc1C  29.7%
2. CCCNC(=S)N1CCC(NC(=O)C23CC4CC(CC(C4)C2)C3)CC1  22.7%
3. CC(=O)NNc1cc(=O)c2c(=O)n(C)c(=O)n(C)c2[nH]1  22.2%
4. COc1cccc(/C=N\Nc2nncc(-c3ccccc3)n2)c1  20.6%
5. O=C(Nc1cccc2ncccc12)c1ccc(-c2ccc(Cl)cc2Cl)o1  20.4%
6. COC(=O)C(NC(=O)c1ccc(OC)cc1)(Nc1ncc(S(=O)(=O)c2ccc([N+](=O)[O-])cc2)s1)C(F)(F)F (centres undefined)  19.9%
7. CC(C)(C)c1ccc(C(=O)CSc2ncn[nH]2)cc1  19.4%
8. Cc1cccc(NC(=O)Cn2cc(C(=O)c3ccco3)c3ccccc32)c1  16.7%
9. Cc1ccc(-c2cnc(NC(=O)CCC(=O)N(C)Cc3ccccc3)n2C)cc1  15.9%
10. Cc1ccc(CN(C(=O)c2sc3ccccc3c2Cl)C2CCS(=O)(=O)C2)cc1 (centres undefined)  15.7%
11. COC(=O)c1cccc(-n2[nH]nnc2=S)c1  15.5%
12. O=C1CCCN1CCCNc1ncnc2c1[nH]c1ccccc12  15.4%
13. O=C(NCCCN1CCCCC1)c1ccc2c(c1)NC(=O)C(N1CCOCC1)S2 (centres undefined)  14.6%
14. CN(C)c1ccc(NC(=S)N(CCc2ccccc2)C2CC(=O)N(c3c(Cl)cccc3Cl)C2=O)cc1 (centres undefined)  14.5%
15. O=C(CCCN1C(=O)c2cccc3cccc(c23)C1=O)N1CCN(Cc2ccc3c(c2)OCO3)CC1  13.4%
16. O=C(Nc1nccs1)C1CCN(S(=O)(=O)c2ccc(Cl)c(C(F)(F)F)c2)CC1  13.1%
17. O=C(/C=C/c1cc2c(cc1Br)OCO2)NCc1ccc(Cl)cc1  12.8%
18. CC1CCN(CC(=O)c2c[nH]c3ccccc23)CC1  12.6%
19. O=c1cc(N2CCN(Cc3ccccc3)CC2)c(-c2ccccc2)n[nH]1  11.6%
20. O=C1C(Cl)=C(N2CCOCC2)C(=O)N1c1ccccc1  11.4%
21. O=C1c2ccccc2C(=O)N1CCC(c1ccccc1)c1ccco1 (centres undefined)  11.1%
22. O=C(CCS(=O)(=O)c1cccc2nsnc12)N1CCN(c2ccccc2F)CC1  11.1%
23. N=c1oc2ccccc2cc1C(=O)N/N=C/c1ccccc1  10.7%
24. CNC(=O)/C(=C\C=C\c1ccccc1)NC(=O)c1ccc([N+](=O)[O-])cc1  10.7%
25. CCc1ccccc1NC(=O)/C(=C/c1ccccc1)c1ccccc1  9.77%
26. O=C(O)C1CCN(C(=O)OCc2ccccc2)CC1  9.58%
27. O=C1COc2ccc(NC(=O)N3CCN(c4ccc(F)cc4)CC3)cc2N1  9.28%
28. COCCn1c(C)cc(C2=NNC(=Nc3ccc(F)cc3)SC2)c1C  8.96%
29. O=C(NNC(=O)c1cccnc1)Nc1ccccc1  8.67%
30. COc1ccc(/C=C(\NC(=O)c2ccc(OC)c(OC)c2)C(=O)NCCc2c[nH]c3ccccc23)cc1  8.6%
31. O=c1c2ccccc2c(-c2ccc(F)cc2)nn1-c1ccc(C(F)(F)F)cc1  8.3%
32. CC(C)CCOc1ccc(C(=O)C[N+]2(C)CCOCC2)cc1  8.2%
33. O=C(Nc1ccc2oc(-c3ccc4ccccc4c3)nc2c1)c1cccs1  7.93%
34. COC(=O)CSc1nc(C)c2ccc(OC)cc2n1  7.81%
35. O=C(Nc1cccc2ncccc12)C(Cl)(Cl)Cl  7.55%
36. CCn1c(SCc2ccc(C)cc2)nnc1-c1nn(-c2ccccc2)ccc1=O  7.22%
37. O=C(CSCc1c(Cl)cccc1Cl)NN1C(=O)c2ccccc2C1=O  7.21%
38. Cc1cc2cc3c(N)[nH]nc3nc2cc1C  6.72%
39. Cc1csc(OCC(=O)Nc2ccc(C)c(C)c2)n1  6.53%
40. Cc1cc2nc(SCCN3CCOCC3)[nH]c2cc1C  6.34%
41. Cc1ccc(-c2cc(C(=O)NCC3CCCO3)c3ccccc3n2)o1 (centres undefined)  6.28%
42. O=C(NCN1CCN(CCO)CC1)c1cnccn1  4.69%
43. CC(NC(=O)C1CCC(CNc2c(N3CCOCC3)c(=O)c2=O)CC1)c1ccccc1 (centres undefined)  4.51%
44. Cc1cc(C)cc(OCC(=O)Nc2nc3ccc([N+](=O)[O-])cc3s2)c1  4.48%
45. CC1CC(C)CN(CC(=O)N2c3ccccc3CCc3ccccc32)C1 (centres undefined)  3.76%
46. CC1(C)C2CCC13CS(=O)(=O)NC3C2 (centres undefined)  2.66%
47. CCn1c(CNC(=O)c2ccccc2)nnc1SCC(=O)N1CCN(c2ccccc2)CC1  2.56%
48. Cc1nn(Cc2ccc(F)cc2)c(C)c1NC(=O)c1noc2c1CCc1ccccc1-2  2.56%
49. O=C(CSc1ncn[nH]1)Nc1ccnc2ccccc12  2.49%
50. O=C(Cc1c(O)c2ccccc2[nH]c1=O)NCc1ccccc1  2.46%
51. COc1ccc(C(=O)Oc2cc(/C=N/NS(=O)(=O)c3ccc(C)cc3)ccc2OC)cc1  1.84%
52. CCOC(=O)c1cc(C#N)c(N2CCCCC2)nc1-c1ccccc1  1.48%
53. CCOc1ccc(-n2c(N)c(C(=O)NCC3CCCO3)sc2=S)cc1 (centres undefined)  1.44%
54. O=C1Cc2ccccc2Sc2ccc(Cl)cc21  1.39%
55. O=C(Nc1nccs1)c1cc(S(=O)(=O)N2CCOCC2)c(Cl)cc1Cl  0.95%
56. FC(F)(F)c1nnc2ccc(N3CCN(c4ccccc4)CC3)nn12  0.81%
57. CCCCNC(=O)C1CCCNC1=O (centres undefined)  0.22%
58. CCSc1nnc(NC(=O)c2ccc(C)cc2)s1  0.05%
59. Clc1ccc(CSc2nnc(/C=C/c3ccccc3)o2)c(Cl)c1  -0.17%
60. CCOc1ccc(C(O)Cc2nc3ccccc3n2C)cc1 (centres undefined)  -0.2%
61. FC(F)(F)c1cccc(NC(=S)Nc2cccc(Cl)c2)c1  -0.66%
62. CCN1CCCC1CNc1ncnc2c1[nH]c1ccc(F)cc12 (centres undefined)  -0.72%
63. CCCCOC(=O)Cn1c(=O)n(CC(=O)OCCCC)c2cc(C)ccc21  -1.39%
64. Cc1ccc(C(=O)/C=C/c2c(C)nn(-c3ccccc3)c2Cl)cc1  -1.65%
65. COc1cccc(N2CCN(C3CC(=O)N(c4ccc(Cl)cc4)C3=O)CC2)c1 (centres undefined)  -1.94%
66. CCN(CC)S(=O)(=O)c1cc([N+](=O)[O-])ccc1NNC(=O)Nc1ccccc1  -2.47%
67. CS(=O)(=O)N1CCN(c2ccc(C(=O)NC3C4CC5CC(C4)CC3C5)cc2[N+](=O)[O-])CC1 (centres undefined)  -2.62%
68. O=C(Nc1ccc2c(c1)OCCO2)c1ccc(Cl)c(S(=O)(=O)N2CCCCC2)c1  -2.73%
69. COc1ccc(Cl)cc1NC(=O)CN(C)C(=O)CNC(=O)C12CC3CC(CC(C3)C1)C2  -3.56%
70. COc1cc(/C=C(/NC(=O)c2ccccc2)C(=O)Nc2cccc(O)c2)c([N+](=O)[O-])cc1OC  -3.81%
71. O=C(CSc1nnnn1-c1ccccc1)NCc1ccco1  -4.03%
72. O=C(Nc1ccc2ccccc2c1)Nc1ccc2snnc2c1  -5.16%
73. CCCCCCCC(=O)NC(Nc1ccccc1OC)C(Cl)(Cl)Cl (centres undefined)  -5.42%
74. O=C(COc1ccc(Cl)cc1)NCCSc1ccccc1  -5.9%
75. Cc1noc(COc2ccccc2OCc2onc(C)c2Cl)c1Cl  -6.44%
76. Cc1ccc(CN(N=Nc2nonc2N)c2nonc2N)c(C)c1  -6.92%
77. CC(C)(C)c1ccc(C(=O)NNC(=O)Cc2ccccc2)cc1  -7.08%
78. Cn1c(NN)nc2sc3c(c2c1=O)CCC3  -7.52%
79. Cc1cc(O)cc(O)c1C(=O)Cc1cnn(-c2ccccc2)c1  -8.95%
80. COc1cc(N2CCCC2)c(OC)cc1/C=C(/C#N)c1cccc(Br)c1  -9.11%
81. CCOC(=O)c1sc(NC(=O)CSc2nc(C)cc(C(F)(F)F)n2)c(C#N)c1C  -9.87%
82. Cc1onc(-c2ccccc2Cl)c1C(=O)OCC(=O)c1ccccc1  -10%
83. Cc1ccc(OCc2nnc(NC(=O)OCC(C)C)s2)cc1  -11.9%
84. CC(C)NC(=O)NC(=O)COC(=O)c1ccc(NC(=O)CC#N)cc1  -12.5%
85. Cc1c(C=O)c2ccccn2c1C(=O)c1ccncc1  -13%
86. CCOc1cccc(C(=O)Nc2nnc(-c3cccs3)s2)c1  -13.1%
87. CC(=O)c1ccc2c(c1)c1ccccc1n2CC(C)C  -13.4%
88. O=C(NCC1CCCO1)c1ccc2ccccc2n1 (centres undefined)  -13.9%
89. CCN1CCN(CCCCOc2ccccc2F)CC1  -15.3%
90. O=C(/C=C/c1ccc(Cl)cc1Cl)c1cccnc1  -15.8%
91. COc1cccc(NC(=O)Cc2ccc(C)cc2)c1  -17%
92. C=C(C)C(=O)Nc1cccc(C(C)=O)c1  -17.2%
93. COC(=O)/C(NC(C)=O)=C(\C)c1ccc(Cl)cc1  -17.7%
94. CC(N)C12CC3CC(CC(O)(C3)C1)C2 (centres undefined)  -17.7%
95. Cc1ccc(O/C=C2\OC(=O)c3ccccc32)cc1  -18.2%
96. Fc1ccc(-n2c(Cc3ccccc3)nnc2SCc2nc(-c3ccc(Cl)cc3)no2)cc1  -18.9%
97. Cc1cc(C)c([N+](=O)[O-])cc1-c1ccc(/C=N/NC(=O)c2nonc2N)o1  -20.8%
98. CCN(CC)C(=O)CSc1nnc(CNc2ccc(F)cc2)n1Cc1ccco1  -21.8%
99. CCOC(=O)C(C)n1cnc2sc(C)c(C)c2c1=O (centres undefined)  -21.8%
100. COc1ccc(C(=O)Cc2cnn(-c3ccccc3)c2)c(O)c1  -22.1%
101. Cc1cc(C)n2nc(C(=O)NC(C)(C)C)nc2n1  -24.4%
102. Cc1ccc(/C=N/NC(=O)C2=NNC(c3ccccc3)(c3ccccc3)C2)c(O)c1  -25.5%
103. CCN(CC)CCn1c2ccc(Cl)cc2c2nc(C)sc21  -30.3%
104. COc1ccc(C2CC(=O)Nc3sc(=N)c4c(N)c(C#N)c(N)nc4c32)cc1OC (centres undefined)  -38.4%

In the case of COc1ccc(NC(=O)/C(Cl)=C(/Cl)S(=O)Cc2ccc(C)cc2)cn1 (centres undefined), the inhibition is reported as 98.7% (active).
COC(=O)CN(C(=S)Nc1ccc(Cl)cc1)C1CC(=O)N(c2ccc(OC)cc2)C1=O (centres undefined) was tested, and the inhibition was 54.6% (active).
For O=C(NC(Nc1nc2ccc([N+](=O)[O-])cc2s1)(C(F)(F)F)C(F)(F)F)c1ccccc1, the inhibition was 97.3% (active).
For CC(C)OCCCNc1ncnc2c1[nH]c1ccc(F)cc12, the inhibition was 65.9% (active).
For O=C(/C=C/Sc1ncn[nH]1)c1ccc(Cl)cc1, the inhibition was 59.7% (active).
